Values without a mark were called inactive. For part of these data: Entries with a potency or affinity are not part of this list. The source made the active and inactive calls. Unless noted, how the calls were made is not given here.

Among the data in PubChem BioAssay are growth inhibition, inhibition and outcome values, retold here.

A short description of assay [1]: antimalarial activity against Dd2 strain (AID 2302;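 active means growth inhibition above 50% at the single 2 µM test dose, taken to imply half-maximal potency below 2 µM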;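 further: 0% = DMSO untreated growth and 100% = chloroquine plus artemisinin killed control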). Particulars: P. falciparum Dd2 in RBCs, LDH growth readout, 72 h; at 2 µM; stronger effect = higher value.
The target in assay [2] is L-lactate dehydrogenase (Plasmodium falciparum (isolate CDC / Honduras)) (UniProt Q27743). The assay is described as follows: PfLDH activity inhibition – cell lysate, 3D7 strain, counter-screen for P. falciparum growth inhibition project (AID 2304).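 Further: 0% = vehicle and 100% = reference inhibitor.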 The following applies: P. falciparum 3D7 crude extract, LDH APAD/NBT absorbance; at 2 µM; stronger effect = higher value.
Sequence of L-lactate dehydrogenase (Plasmodium falciparum (isolate CDC / Honduras)) (Q27743 whole entry, looked up): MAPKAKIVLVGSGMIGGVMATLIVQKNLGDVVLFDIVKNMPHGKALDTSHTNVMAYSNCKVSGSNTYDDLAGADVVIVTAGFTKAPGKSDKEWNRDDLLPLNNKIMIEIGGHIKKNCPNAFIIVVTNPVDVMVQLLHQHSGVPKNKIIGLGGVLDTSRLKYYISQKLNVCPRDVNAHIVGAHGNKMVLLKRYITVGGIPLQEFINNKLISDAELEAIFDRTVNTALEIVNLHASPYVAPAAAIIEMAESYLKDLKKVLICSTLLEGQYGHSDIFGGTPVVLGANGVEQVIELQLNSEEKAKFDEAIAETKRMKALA
Assay [3] in a line: inhibition of 3D7 malaria parasite growth – strain 3D7 (AID 2306).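 Further: 0% = DMSO wells and 100% = chloroquine plus artemisinin control wells.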 Particulars: P. falciparum 3D7 erythrocytic growth, LDH absorbance, 72 h; at 2 µM; stronger effect = higher value.
Assay [4] addresses Calcium-dependent protein kinase 1 (Plasmodium falciparum (isolate 3D7)) (UniProt P62344). The assay is described as follows: PfCDPK1 kinase inhibitors, biochemical, TCAMS library (AID 1159585; cut-off not given, nearly all actives have IC50 up to about 0.98 µM;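 further: inhibitors leave more ATP so luminescence rises with inhibition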). The following applies: recombinant PfCDPK1, Kinase-Glo ATP depletion luminescence.
Assay [5] has as its target Plasmodium falciparum protein kinase 6 (PK6, PF3D7_1337100) (UniProt Q8IDW1). The assay is described as follows: PfPK6 kinase inhibitors, biochemical, TCAMS library (AID 1159586). Particulars: recombinant PfPK6, Kinase-Glo ATP depletion luminescence. A general note: Kinase-Glo measures the ATP left after a reaction by luminescence.
Assay [6] concerns the target Protein kinase 7 (PK7), Plasmodium falciparum 3D7 (PF3D7_0213400) (UniProt Q7YTF7). The assay is described as follows: inhibition of Plasmodium PK7 catalytic activity – biochemical, TCAMS antimalarial set, Kinase-Glo luminescence (AID 1159587). The following applies: recombinant PfPK7, Kinase-Glo ATP depletion luminescence.
Assay [7] addresses Calcium-dependent protein kinase 4 (Plasmodium falciparum (isolate 3D7)) (UniProt Q8IBS5). Put plainly: PfCDPK4 kinase inhibitors, biochemical, TCAMS library (AID 1159588; cut-off not given, nearly all actives have IC50 up to about 0.91 µM). The following applies: recombinant PfCDPK4, Kinase-Glo ATP depletion luminescence.
A short description of assay [8]: human hepatoma cell viability loss – ATP luminescence, cytotoxicity control for P. falciparum antimalarial project, primary screen (AID 2303;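 active means inhibition above 50%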;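 further: 0% = DMSO wells and 100% = digitonin-killed cells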). The following applies: HepG2 viability, 24-48 h, at 10 µM, stronger effect = higher value.

Sequence of Protein kinase 7 (PK7), Plasmodium falciparum 3D7 (PF3D7_0213400) (Q7YTF7 1-343): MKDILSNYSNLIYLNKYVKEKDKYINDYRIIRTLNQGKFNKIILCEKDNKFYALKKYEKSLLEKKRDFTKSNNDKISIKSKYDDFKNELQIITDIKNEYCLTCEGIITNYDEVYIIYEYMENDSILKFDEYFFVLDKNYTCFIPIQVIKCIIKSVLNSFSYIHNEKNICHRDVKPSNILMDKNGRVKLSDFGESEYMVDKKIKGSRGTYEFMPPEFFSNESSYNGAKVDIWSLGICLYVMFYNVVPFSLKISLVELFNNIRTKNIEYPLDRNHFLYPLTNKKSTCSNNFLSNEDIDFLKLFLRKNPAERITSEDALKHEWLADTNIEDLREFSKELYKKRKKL
Sequence of Calcium-dependent protein kinase 4 (Plasmodium falciparum (isolate 3D7)) (Q8IBS5 whole entry, looked up): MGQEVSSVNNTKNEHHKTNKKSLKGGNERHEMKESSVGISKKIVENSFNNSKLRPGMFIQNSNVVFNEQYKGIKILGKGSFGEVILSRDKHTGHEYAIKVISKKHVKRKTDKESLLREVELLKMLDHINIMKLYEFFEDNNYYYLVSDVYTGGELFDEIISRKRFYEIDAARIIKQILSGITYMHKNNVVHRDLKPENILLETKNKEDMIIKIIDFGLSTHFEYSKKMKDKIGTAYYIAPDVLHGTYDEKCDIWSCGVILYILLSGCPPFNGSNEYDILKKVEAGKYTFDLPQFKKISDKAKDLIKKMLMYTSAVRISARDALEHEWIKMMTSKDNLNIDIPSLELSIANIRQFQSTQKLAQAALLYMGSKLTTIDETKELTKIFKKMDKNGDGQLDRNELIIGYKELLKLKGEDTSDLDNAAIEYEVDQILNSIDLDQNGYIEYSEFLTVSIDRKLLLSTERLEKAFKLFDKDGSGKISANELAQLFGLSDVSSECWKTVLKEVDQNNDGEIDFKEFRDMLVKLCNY
Sequence of Plasmodium falciparum protein kinase 6 (PK6, PF3D7_1337100) (Q8IDW1 1-305): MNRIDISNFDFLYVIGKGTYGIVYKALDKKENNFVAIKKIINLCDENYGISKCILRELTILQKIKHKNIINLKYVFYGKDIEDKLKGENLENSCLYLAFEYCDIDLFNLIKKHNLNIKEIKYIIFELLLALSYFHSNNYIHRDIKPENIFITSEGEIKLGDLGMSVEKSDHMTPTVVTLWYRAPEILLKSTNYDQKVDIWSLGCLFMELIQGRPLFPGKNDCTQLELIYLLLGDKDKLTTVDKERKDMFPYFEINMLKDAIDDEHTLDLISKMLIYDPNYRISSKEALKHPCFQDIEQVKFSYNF
Sequence of Calcium-dependent protein kinase 1 (Plasmodium falciparum (isolate 3D7)) (P62344 whole entry, looked up): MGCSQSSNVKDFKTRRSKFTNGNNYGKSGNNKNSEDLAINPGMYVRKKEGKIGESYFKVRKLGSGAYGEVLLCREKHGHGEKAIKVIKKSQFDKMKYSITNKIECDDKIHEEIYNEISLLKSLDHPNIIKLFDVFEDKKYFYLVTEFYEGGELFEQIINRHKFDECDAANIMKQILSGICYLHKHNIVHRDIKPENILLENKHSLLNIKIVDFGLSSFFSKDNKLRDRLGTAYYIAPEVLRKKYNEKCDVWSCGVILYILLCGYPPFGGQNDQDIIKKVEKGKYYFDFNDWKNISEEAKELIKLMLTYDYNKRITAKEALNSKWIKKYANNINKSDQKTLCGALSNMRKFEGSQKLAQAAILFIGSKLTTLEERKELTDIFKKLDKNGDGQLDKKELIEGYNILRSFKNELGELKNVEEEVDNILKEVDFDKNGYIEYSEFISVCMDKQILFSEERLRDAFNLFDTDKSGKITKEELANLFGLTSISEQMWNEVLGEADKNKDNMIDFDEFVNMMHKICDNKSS

A word on the inhibition: it is the relative decrease from the control value, in per cent. Consider `Cc1ccccc1OCCCc1c(C)nc(N)nc1N`, for which the growth inhibition is 1% in assay [1] and 97% (active) in assay [3]. The inhibition in assay [2] was -3%. Also, the outcome in assay [4], in assay [5], in assay [6] and in assay [7] was inactive.

For `CCc1ccc(Cc2cnc3nc(N)nc(N)c3c2C)cc1CC`, the growth inhibition was -1% in assay [1] and 97% (active) in assay [3]. Moreover, the inhibition in assay [2] is 6%. The result in assay [4], in assay [5], in assay [6] and in assay [7] was inactive.

As to `O=C(Nc1cccc(OC2CCN(Cc3ccccc3)CC2)c1)c1ccc(Cl)c(Cl)c1`, the growth inhibition in assay [1] is 45%; in assay [3], 101% (active). In addition, the inhibition was 16% in assay [8] and -4% in assay [2]. Moreover, the outcome in assay [4], in assay [5], in assay [6] and in assay [7] was inactive.

For `Cc1[nH]c(C)c(-c2ccc(Oc3ccc(F)cc3)cc2)c(=O)c1Br`, the values for the growth inhibition in assay [1] and in assay [3] were 98% (active) and 100% (active), respectively. The inhibition in assay [2] is -1%. Besides, the result in assay [4], in assay [5], in assay [6] and in assay [7] was inactive.

On to `O=C(Nc1ccc2nc3n(c(=O)c2c1)CCCCC3)C(=O)N1CCC(Cc2ccccc2)CC1`, for which the values for the growth inhibition in assay [1] and in assay [3] were 70% (active) and 91% (active), respectively. For the same compound, the inhibition was 12% in assay [8] and 0% in assay [2]. Further, the result in assay [4], in assay [5], in assay [6] and in assay [7] was inactive.

As to `Nc1nc(N)c2cc(Cc3ccccc3Cl)cnc2n1`, the growth inhibition in assay [1] is -2%; in assay [3] it was 93% (active). In addition, the inhibition in assay [2] was 4%. Further, the outcome in assay [4], in assay [5], in assay [6] and in assay [7] was inactive.

Consider `Cc1cc(N(C)C)nc(Nc2ccc(NC(=O)c3ccccc3Cl)cc2)n1`, for which the values for the growth inhibition in assay [1] and in assay [3] were 31% and 88% (active), respectively. Besides, the inhibition in assay [8] is 3%; in assay [2], -2%. In addition, the outcome in assay [4], in assay [5], in assay [6] and in assay [7] was inactive.

As for `CC(=O)Nc1ccc(C(=O)Nc2cccc(-c3ccc(-c4nc5ccccc5[nH]4)cc3)c2)cn1`, the growth inhibition was 93% (active) in assay [1] and 100% (active) in assay [3]. Moreover, the results for the inhibition in assay [8] and in assay [2] were 12% and 0%, respectively. Further, the outcome in assay [4], in assay [5], in assay [6] and in assay [7] was inactive.

As for `CCc1nc(N)nc(N)c1-c1ccc2c(c1)CCCC2`, the values for the growth inhibition in assay [1] and in assay [3] were -5% and 95% (active), respectively. For the same compound, the inhibition in assay [2] was -5%. Moreover, the outcome in assay [4], in assay [5], in assay [6] and in assay [7] was inactive.

Take `Nc1ncc(-c2ccc(Br)cc2)c(N)n1`: the growth inhibition in assay [1] is 0%; in assay [3], 89% (active). Also, the inhibition in assay [2] was 0%. Besides, the outcome in assay [4], in assay [5], in assay [6] and in assay [7] was inactive.

In the case of `O=C(NNC(=O)c1ccc(CCN2CCC(c3nc(COCC(F)(F)F)c(-c4ccc(F)cc4)o3)CC2)cc1)Nc1ccc(Oc2ccccc2)cc1`, the growth inhibition in assay [1] was 89% (active); in assay [3], 102% (active). Moreover, the inhibition is 38% in assay [8] and 4% in assay [2]. Besides, the outcome in assay [4], in assay [5], in assay [6] and in assay [7] was inactive.

As for `COc1ccc2c(=O)c(Br)c(C)[nH]c2c1`, the growth inhibition is 74% (active) in assay [1] and 89% (active) in assay [3]. In addition, the inhibition in assay [2] was -8%. Further, the outcome in assay [4], in assay [5], in assay [6] and in assay [7] was inactive.

Turning to `Oc1c(CNC2CCCCC2)cc(Cl)c2ccccc12`, the growth inhibition in assay [1] is 101% (active); in assay [3], 98% (active). The inhibition in assay [2] is 0%. Also, the outcome in assay [4], in assay [5], in assay [6] and in assay [7] was inactive.

Turning to `c1ccc2c(NCCOCCNc3c4ccccc4nc4ccccc34)c3ccccc3nc2c1`, the growth inhibition in assay [1] is -1%; in assay [3], 94% (active). Further, in assay [2], the inhibition is 5%. Also, the result in assay [4], in assay [5], in assay [6] and in assay [7] was inactive.

`Cc1ccc(Cc2cccc3nc(N)nc(N)c23)cc1`: the growth inhibition is 0% in assay [1] and 92% (active) in assay [3]. The inhibition in assay [2] is -2%. For the same compound, the result in assay [4], in assay [5], in assay [6] and in assay [7] was inactive.

For the compound `C=CCOc1ccc(Cc2cnc(N)nc2N)cc1CCC`, the figures for the growth inhibition in assay [1] and in assay [3] were -1% and 93% (active), respectively. Moreover, the inhibition in assay [2] is -1%. Also, the result in assay [4], in assay [5], in assay [6] and in assay [7] was inactive.

In the case of `NC(N)=NC(=O)Nc1ccc(Cl)c([N+](=O)[O-])c1`, the growth inhibition in assay [1] is 9%; in assay [3], 97% (active). In assay [2], the inhibition is -8%. Further, the outcome in assay [4], in assay [5], in assay [6] and in assay [7] was inactive.

`C=CCn1ccc2c3c(N)nc(N)nc3ccc21`: the growth inhibition is 91% (active) in assay [1] and 89% (active) in assay [3]. The inhibition in assay [2] is -7%. The result in assay [4], in assay [5], in assay [6] and in assay [7] was inactive.

Consider `Cc1cccc(-c2c(C)nc(N)nc2N)c1`, for which the growth inhibition in assay [1] was -9%; in assay [3], 88% (active). For the same compound, the inhibition in assay [2] is -6%. For the same compound, the result in assay [4], in assay [5], in assay [6] and in assay [7] was inactive.

Take `CCOc1cc2ncnc(Nc3ccc(OCc4c(Cl)cccc4Cl)c(OC)c3)c2cc1OCC`: the figures for the growth inhibition in assay [1] and in assay [3] were 12% and 89% (active), respectively. Moreover, the inhibition in assay [2] is 5%. The result in assay [4], in assay [5], in assay [6] and in assay [7] was inactive.

As to `CCCCCCCN(Cc1ccc(OC(C)(C)C(=O)OCC)cc1)C(=O)Nc1ccc(Cl)cc1OCC`, the growth inhibition was 89% (active) in assay [1] and 95% (active) in assay [3]. The inhibition in assay [2] was 1%. Moreover, the outcome in assay [4], in assay [5], in assay [6] and in assay [7] was inactive.

With `CCCCOc1c(CCNCCCCNCCc2cc(OC)c3ccccc3c2OCCCC)cc(OC)c2ccccc12`, the values for the growth inhibition in assay [1] and in assay [3] were 47% and 91% (active), respectively. For the same compound, the inhibition in assay [2] was 7%. The outcome in assay [4], in assay [5], in assay [6] and in assay [7] was inactive.
